Results on 8 sequences are retold here after PMC7862700, “An all-to-all approach to the identification of sequence-specific readers for epigenetic DNA modifications on cytosine”.

Holding throughout (assay): DAPPL (digital affinity profiling via proximity ligation, sequencing); 10 mM Tris-HCl pH 7.5, 50 mM NaCl, 1 mM DTT, 4% glycerol, room temperature, 30 min; GST-TFs on glutathione beads, 16-mer random dsDNA library, 0.1% formaldehyde crosslink after washing; high values mean tight binding
Common to all, as to conditions: protein: recombinant; tags: N-terminal GST; dsDNA, one strand shown

For one test, the target named is T1, FLI1 (Homo sapiens, UniProt Q01543 1-452).
T1 sequence: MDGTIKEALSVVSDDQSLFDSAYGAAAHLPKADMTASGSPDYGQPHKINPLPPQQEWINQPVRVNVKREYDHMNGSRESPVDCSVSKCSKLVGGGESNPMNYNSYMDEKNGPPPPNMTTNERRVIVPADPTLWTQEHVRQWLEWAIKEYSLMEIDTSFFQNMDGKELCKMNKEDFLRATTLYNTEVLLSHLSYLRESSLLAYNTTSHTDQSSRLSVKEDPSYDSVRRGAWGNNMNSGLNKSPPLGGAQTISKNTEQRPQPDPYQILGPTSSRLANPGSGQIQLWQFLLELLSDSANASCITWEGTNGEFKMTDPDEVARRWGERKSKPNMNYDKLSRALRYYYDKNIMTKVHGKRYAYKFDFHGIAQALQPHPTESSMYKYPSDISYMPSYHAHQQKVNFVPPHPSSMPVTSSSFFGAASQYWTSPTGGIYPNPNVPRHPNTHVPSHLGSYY
A digest of the protocol: (§1)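 Yeast served to express human transcription factors as GST fusions, which were then captured on glutathione beads and labelled with DNA barcodes. Pooled with a tag-only sample, they were incubated with 200 nmole of a 16-mer random double-stranded DNA library for 30 min at room temperature in Tris/NaCl/DTT/glycerol buffer, washed, crosslinked with 0.1% formaldehyde, ligated by proximity, amplified by PCR and sequenced. Dividing each hexamer's read frequency for a factor by its frequency for the tag-only sample gives the binding signal.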

The next test addresses T2, ELK1 (Homo sapiens, UniProt P19419 1-428).
T2 sequence: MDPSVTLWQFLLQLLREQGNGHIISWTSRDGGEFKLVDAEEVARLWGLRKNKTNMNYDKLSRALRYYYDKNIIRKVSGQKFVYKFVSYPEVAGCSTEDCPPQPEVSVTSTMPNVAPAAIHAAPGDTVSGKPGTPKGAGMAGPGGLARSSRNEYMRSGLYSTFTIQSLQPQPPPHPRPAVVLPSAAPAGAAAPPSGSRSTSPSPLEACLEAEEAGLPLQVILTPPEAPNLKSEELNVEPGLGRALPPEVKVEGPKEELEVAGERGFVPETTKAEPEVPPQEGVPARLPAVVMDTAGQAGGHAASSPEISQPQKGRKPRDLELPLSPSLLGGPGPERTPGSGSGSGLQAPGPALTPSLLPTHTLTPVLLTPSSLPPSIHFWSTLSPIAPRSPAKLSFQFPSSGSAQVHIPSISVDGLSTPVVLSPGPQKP
Summed up: as §1

The target of a further test is T3, GABPA (Homo sapiens, UniProt Q06546 1-454).
T3 sequence: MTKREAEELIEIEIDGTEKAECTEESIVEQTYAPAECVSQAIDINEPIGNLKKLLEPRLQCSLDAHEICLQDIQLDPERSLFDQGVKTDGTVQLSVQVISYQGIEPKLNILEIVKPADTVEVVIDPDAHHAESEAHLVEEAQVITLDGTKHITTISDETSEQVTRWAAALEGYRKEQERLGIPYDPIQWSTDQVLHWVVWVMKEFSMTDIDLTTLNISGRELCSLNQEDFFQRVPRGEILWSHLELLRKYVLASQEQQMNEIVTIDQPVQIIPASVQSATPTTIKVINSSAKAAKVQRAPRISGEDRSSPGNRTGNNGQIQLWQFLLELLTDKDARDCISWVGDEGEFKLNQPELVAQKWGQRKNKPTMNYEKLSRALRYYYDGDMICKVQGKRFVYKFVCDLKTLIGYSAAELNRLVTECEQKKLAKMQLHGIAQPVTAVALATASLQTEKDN
A digest of the protocol:
as §1

In another test the target is T4, ERG (Homo sapiens, UniProt P11308 1-479).
T4 sequence: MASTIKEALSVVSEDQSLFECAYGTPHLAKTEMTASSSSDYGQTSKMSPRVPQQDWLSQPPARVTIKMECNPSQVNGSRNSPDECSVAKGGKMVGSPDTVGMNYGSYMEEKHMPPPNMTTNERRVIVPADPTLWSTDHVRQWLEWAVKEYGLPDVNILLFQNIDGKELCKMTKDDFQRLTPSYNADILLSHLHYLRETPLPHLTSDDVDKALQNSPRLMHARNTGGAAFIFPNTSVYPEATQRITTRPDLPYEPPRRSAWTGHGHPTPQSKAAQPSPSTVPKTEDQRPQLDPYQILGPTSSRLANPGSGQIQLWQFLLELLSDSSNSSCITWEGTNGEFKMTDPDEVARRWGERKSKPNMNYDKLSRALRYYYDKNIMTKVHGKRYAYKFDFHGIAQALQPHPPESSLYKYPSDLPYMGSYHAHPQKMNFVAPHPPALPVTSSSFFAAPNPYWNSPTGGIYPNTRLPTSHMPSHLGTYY
A digest of the protocol: as §1

Another test concerns the target ELF1 (Homo sapiens, UniProt P32519 1-619). Summed up:
as §1

The target in another test is T5, EHF (Homo sapiens, UniProt Q9NZC4 1-300).
T5 sequence: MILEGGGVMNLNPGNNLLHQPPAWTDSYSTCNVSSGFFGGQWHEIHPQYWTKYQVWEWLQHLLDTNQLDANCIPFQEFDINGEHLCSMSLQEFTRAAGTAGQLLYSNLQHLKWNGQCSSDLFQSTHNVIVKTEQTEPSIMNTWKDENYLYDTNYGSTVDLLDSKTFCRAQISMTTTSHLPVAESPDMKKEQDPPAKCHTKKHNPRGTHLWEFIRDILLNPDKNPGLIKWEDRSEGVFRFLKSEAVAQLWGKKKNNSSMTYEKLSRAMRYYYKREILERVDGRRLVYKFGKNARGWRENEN
A digest of the protocol:
as §1

Another test concerns the target SPI1 (Homo sapiens, UniProt P17947 1-270). Summed up:
as §1

For a further test, the target named is SPIB (Homo sapiens, UniProt Q01892 1-262). A digest of the protocol: as §1
The next test has as its target T6, ELK3 (Homo sapiens, UniProt P41970 1-407).
T6 sequence: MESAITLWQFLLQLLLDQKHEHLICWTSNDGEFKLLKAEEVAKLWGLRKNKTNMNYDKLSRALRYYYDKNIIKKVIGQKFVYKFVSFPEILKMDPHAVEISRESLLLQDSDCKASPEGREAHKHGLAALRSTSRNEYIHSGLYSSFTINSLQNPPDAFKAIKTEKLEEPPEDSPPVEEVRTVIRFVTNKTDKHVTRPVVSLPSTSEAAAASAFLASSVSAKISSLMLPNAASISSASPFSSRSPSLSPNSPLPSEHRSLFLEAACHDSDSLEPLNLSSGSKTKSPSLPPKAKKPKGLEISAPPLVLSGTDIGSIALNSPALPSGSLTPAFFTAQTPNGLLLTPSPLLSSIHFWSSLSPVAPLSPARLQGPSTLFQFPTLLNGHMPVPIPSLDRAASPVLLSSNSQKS
Summed up: as §1

Sequence of ELF1 (P32519 whole entry): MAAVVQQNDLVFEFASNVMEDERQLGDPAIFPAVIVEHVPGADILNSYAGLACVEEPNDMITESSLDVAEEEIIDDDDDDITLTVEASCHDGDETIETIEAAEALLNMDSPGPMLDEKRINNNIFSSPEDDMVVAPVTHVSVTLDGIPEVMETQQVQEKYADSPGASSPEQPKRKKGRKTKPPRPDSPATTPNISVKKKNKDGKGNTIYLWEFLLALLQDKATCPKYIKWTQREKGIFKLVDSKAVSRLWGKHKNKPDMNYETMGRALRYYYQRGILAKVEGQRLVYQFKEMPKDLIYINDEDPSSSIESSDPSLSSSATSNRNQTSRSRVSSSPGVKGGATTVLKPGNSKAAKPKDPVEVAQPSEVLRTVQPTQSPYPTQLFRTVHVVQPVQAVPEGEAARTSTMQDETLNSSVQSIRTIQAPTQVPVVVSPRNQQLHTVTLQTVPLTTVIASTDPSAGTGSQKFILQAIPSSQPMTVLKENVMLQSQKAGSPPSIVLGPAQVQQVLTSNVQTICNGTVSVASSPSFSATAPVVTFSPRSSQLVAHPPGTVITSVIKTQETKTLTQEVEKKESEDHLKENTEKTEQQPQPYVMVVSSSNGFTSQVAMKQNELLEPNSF
Sequence of SPIB (Q01892 whole entry): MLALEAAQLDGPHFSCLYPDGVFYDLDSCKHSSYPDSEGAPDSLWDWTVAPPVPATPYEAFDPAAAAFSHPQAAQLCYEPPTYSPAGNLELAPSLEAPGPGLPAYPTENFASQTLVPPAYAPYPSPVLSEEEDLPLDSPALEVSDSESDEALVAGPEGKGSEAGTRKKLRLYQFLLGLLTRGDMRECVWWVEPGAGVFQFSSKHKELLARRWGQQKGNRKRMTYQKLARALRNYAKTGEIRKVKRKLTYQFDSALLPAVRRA

As to CCTTGG, the binding signal with FLI1 was 1.28 fold enrichment (6-mer frequency, TF over GST control); with ELK1, 1.41 fold enrichment (6-mer frequency, TF over GST control); with GABPA it was 1.34 fold enrichment (6-mer frequency, TF over GST control); in the test with ERG, 1.28 fold enrichment (6-mer frequency, TF over GST control); with ELF1 it was 1.28 fold enrichment (6-mer frequency, TF over GST control); in the test with EHF it was 1.37 fold enrichment (6-mer frequency, TF over GST control). The binding signal with SPI1 was 1.24 fold enrichment (6-mer frequency, TF over GST control); with SPIB, 1.32 fold enrichment (6-mer frequency, TF over GST control); with ELK3, 1.4 fold enrichment (6-mer frequency, TF over GST control).
Regarding TATAGT, the binding signal is 1.12 fold enrichment (6-mer frequency, TF over GST control) in the test with FLI1; 1.1 fold enrichment (6-mer frequency, TF over GST control) with ELK1; 1.11 fold enrichment (6-mer frequency, TF over GST control) with GABPA; 1.05 fold enrichment (6-mer frequency, TF over GST control) with ERG; 1.07 fold enrichment (6-mer frequency, TF over GST control) with ELF1; 1.12 fold enrichment (6-mer frequency, TF over GST control) in the test with EHF. Moreover, the binding signal in the test with SPI1 is 1.06 fold enrichment (6-mer frequency, TF over GST control); with SPIB it was 1.04 fold enrichment (6-mer frequency, TF over GST control); in the test with ELK3 it was 1.03 fold enrichment (6-mer frequency, TF over GST control).
For TACCAA, the binding signal was 1.14 fold enrichment (6-mer frequency, TF over GST control) with FLI1; 1.17 fold enrichment (6-mer frequency, TF over GST control) with ELK1; 1.11 fold enrichment (6-mer frequency, TF over GST control) with GABPA; 1.18 fold enrichment (6-mer frequency, TF over GST control) with ERG; 1.21 fold enrichment (6-mer frequency, TF over GST control) with ELF1; 1.13 fold enrichment (6-mer frequency, TF over GST control) with EHF. For the same sequence, the binding signal in the test with SPI1 was 1.16 fold enrichment (6-mer frequency, TF over GST control); with SPIB, 1.13 fold enrichment (6-mer frequency, TF over GST control); in the test with ELK3 it was 1.05 fold enrichment (6-mer frequency, TF over GST control).
For the sequence CTACTA, the binding signal with FLI1 is 1.32 fold enrichment (6-mer frequency, TF over GST control); in the test with ELK1, 1.36 fold enrichment (6-mer frequency, TF over GST control); with GABPA it was 1.34 fold enrichment (6-mer frequency, TF over GST control); with ERG, 1.24 fold enrichment (6-mer frequency, TF over GST control); with ELF1 it was 1.39 fold enrichment (6-mer frequency, TF over GST control); in the test with EHF, 1.33 fold enrichment (6-mer frequency, TF over GST control). Besides, the binding signal is 1.32 fold enrichment (6-mer frequency, TF over GST control) in the test with SPI1; 1.3 fold enrichment (6-mer frequency, TF over GST control) with SPIB; 1.37 fold enrichment (6-mer frequency, TF over GST control) with ELK3.
As for CCTACG, the binding signal in the test with FLI1 is 1.34 fold enrichment (6-mer frequency, TF over GST control); with ELK1, 1.41 fold enrichment (6-mer frequency, TF over GST control); in the test with GABPA, 1.39 fold enrichment (6-mer frequency, TF over GST control); with ERG, 1.33 fold enrichment (6-mer frequency, TF over GST control); in the test with ELF1, 1.32 fold enrichment (6-mer frequency, TF over GST control); with EHF, 1.35 fold enrichment (6-mer frequency, TF over GST control). Besides, the binding signal is 1.25 fold enrichment (6-mer frequency, TF over GST control) in the test with SPI1; 1.32 fold enrichment (6-mer frequency, TF over GST control) with SPIB; 1.68 fold enrichment (6-mer frequency, TF over GST control) with ELK3.
Take CTTGTA: the binding signal with FLI1 is 1.5 fold enrichment (6-mer frequency, TF over GST control); with ELK1, 1.36 fold enrichment (6-mer frequency, TF over GST control); with GABPA, 1.37 fold enrichment (6-mer frequency, TF over GST control); with ERG, 1.33 fold enrichment (6-mer frequency, TF over GST control); in the test with ELF1, 1.41 fold enrichment (6-mer frequency, TF over GST control); with EHF, 1.42 fold enrichment (6-mer frequency, TF over GST control). Besides, the binding signal was 1.39 fold enrichment (6-mer frequency, TF over GST control) with SPI1; 1.44 fold enrichment (6-mer frequency, TF over GST control) with SPIB; 1.25 fold enrichment (6-mer frequency, TF over GST control) in the test with ELK3.
For the sequence TACCTA, the binding signal in the test with FLI1 was 1.32 fold enrichment (6-mer frequency, TF over GST control); in the test with ELK1, 1.26 fold enrichment (6-mer frequency, TF over GST control); with GABPA, 1.24 fold enrichment (6-mer frequency, TF over GST control); in the test with ERG, 1.13 fold enrichment (6-mer frequency, TF over GST control); with ELF1, 1.34 fold enrichment (6-mer frequency, TF over GST control); with EHF, 1.22 fold enrichment (6-mer frequency, TF over GST control). Also, the binding signal with SPI1 is 1.28 fold enrichment (6-mer frequency, TF over GST control); with SPIB, 1.22 fold enrichment (6-mer frequency, TF over GST control); with ELK3 it was 1.23 fold enrichment (6-mer frequency, TF over GST control).
TTAAAC: the binding signal is 1.22 fold enrichment (6-mer frequency, TF over GST control) with FLI1; 1.18 fold enrichment (6-mer frequency, TF over GST control) with ELK1; 1.2 fold enrichment (6-mer frequency, TF over GST control) in the test with GABPA; 1.25 fold enrichment (6-mer frequency, TF over GST control) in the test with ERG; 1.23 fold enrichment (6-mer frequency, TF over GST control) with ELF1; 1.26 fold enrichment (6-mer frequency, TF over GST control) in the test with EHF. Also, the binding signal is 1.24 fold enrichment (6-mer frequency, TF over GST control) with SPI1; 1.26 fold enrichment (6-mer frequency, TF over GST control) in the test with SPIB; 1.31 fold enrichment (6-mer frequency, TF over GST control) with ELK3.
